Test results reported in article PMC5540273 (PLoS ONE, 2017).

What follows are molecules tested on AURKB. Settings: concentration: 1 μM, replicates: in singlicate; n = 1.
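Further: KINOMEscan kinase panel screen.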

SMILES | %Inh [%]
Cc1c2ccc(N(C)c3ccnc(Nc4cccc(S(N)(=O)=O)c4)n3)cc2nn1Cc1ccccc1.Cl.Cl [GW787226] | 54
Fc1ccc(-c2ncn(CCCN3CCOCC3)c2-c2cccnc2)cc1 [SB-211743] | 31
COc1ccc(Nc2ncc(C#N)c(Nc3ccccc3C(N)=O)n2)cc1N1CCN(C)CC1.Cl [GSK1558669] | 99.9
O=c1cc(N2CCOCC2)nc2n(Cc3cccc4ccccc34)ccn12 [GSK2333389] | 0
CCc1nc(-c2cccc(C)c2)c(-c2ccnc(NCc3ccccc3)c2)s1 | 14
O=C(NCCNc1ccnc(Nc2ccc(F)cc2)n1)c1cc2ccccc2s1 [GSK1379874] | 0
O=C(NCCNc1ccnc(Nc2ccc(F)cc2)n1)Nc1ccccc1F [GSK1379880] | 32
CN(C(=O)c1ccc(-c2cc(-c3c[nH]nc3-c3ccccn3)ccn2)cc1)C1CCOCC1 [GW810083] | 0
O=C(Nc1n[nH]c2cc(-c3cccc(F)c3)ccc12)C1CC1 [SB-735464] | 39
Cc1nnc(-c2ccc(C)c(-c3ccc(C(=O)Nc4ccc(NS(C)(=O)=O)cc4)cc3)c2)o1 [GW702865] | 8
COc1ccc(S(=O)(=O)NC2CCN(c3cc(C)nc(Nc4cccc(C#N)c4)n3)CC2)cc1.O=C(O)C(F)(F)F [GSK1653539] | 7
O=C(NOCC1CC1)c1ccc(F)c(F)c1Nc1ccc(I)cc1Cl | 0
COc1cc2c(cc1OC[C@@H](O)CO)ncc1c3ccc(C#N)cc3[nH]c21 | 52
NS(=O)(=O)CCc1cccc(Nc2nccc(-c3c(-c4cccc(NC(=O)c5c(F)cccc5F)c4)nn4ccccc34)n2)c1 [GSK336735] | 81
COc1ccc(CNC(=O)NC2CCN(c3ccnc(Nc4ccc(OC)cc4)n3)C2)cc1 (stereo not drawn) [GSK1379727] | 22
c1ccc(-c2cc(-c3c[nH]nc3-c3ccccn3)ccn2)cc1 [GW576604] | 0
Cn1cc(-c2ccc3c(c2)CCN3C(=O)Cc2ccccc2Cl)c2c(N)ncnc21 [GSK2608885] | 86

SMILES | %Inh [%]
Cc1nnc(-c2ccc3ncc(-c4ccc(S(C)=O)cc4)n3c2)o1 (stereo not drawn) | 21
Cc1ccc(NC(=O)c2ccnc(N3CCN(C)CC3)c2)cc1-c1ccc(C(=O)NCC2CC2)cc1 [GW775604] | 2
CN(C1=C(c2ccccc2)C(=O)NC1=O)c1ccccc1 [SB-334860] | 10
Cc1ccc(C(=O)NCC(N)=O)cc1-n1c(C)cc(OCc2ccc(F)cc2F)c(Br)c1=O | 0
NCC(NC(=O)c1cc(-c2cn[nH]c2)c(-c2ccnc3[nH]ccc23)s1)c1ccccc1.O=C(O)C(F)(F)F.O=C(O)C(F)(F)F (stereo not drawn) [GSK1325775] | 83
CNc1ncnc2[nH]ncc12 [SKF-18355] | 34
CCCCCc1nc2c(N)ncnc2n1CCCCC [SKF-97255] | 37
C[C@@H](Oc1cc(-n2cnc3ccc(NC(=O)NC(C)(C)C)cc32)sc1C(N)=O)c1ccccc1Cl [GSK346294] | 22
Cl.Oc1cccc(Nc2ccnc3cc(-c4ccncc4)ccc23)c1 [GW494601] | 43
O=C1NC(=O)C(N2CCc3ccccc32)=C1c1cccc(Cl)c1 [SB-408010] | 7
Cc1cn2c(=O)cc(N3CCOCC3)nc2n1Cc1cccc(Cl)c1Cl [GSK2334006] | 26
N#Cc1c(N2CCOCC2)sc(-c2ccn[nH]2)c1-c1ccc(Cl)cc1 | 4
CC(=O)Nc1ccc(COc2ccc(Nc3ccnc4cc(-c5ccccn5)ccc34)cc2)cc1.Cl [GW440148] | 67
O=c1cc(N2CCOCC2)nc2n(Cc3cccc(C(F)(F)F)c3)ccn12 [GSK2297543] | 0
Fc1ccc(-c2nn3c(OCC(F)(F)F)cccc3c2-c2ccncc2)cc1 [GW514784] | 0
Cc1cccc(-c2nc(Nc3ccc4ncsc4c3)c3ccccc3n2)n1 [GW867588] | 8
